Bioassay records as filed in PubChem BioAssay.
D2 ag-1: HTS Assay for Allosteric Agonists of the Human D2 Dopamine Receptor: Primary Screen for Agonists; HEK293 T-REx D2 cells, calcium flux agonist mode; activation, % at 2 µM; actives 0.53% (n = 340,000); D(2) dopamine receptor (Homo sapiens), P14416;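 active means activation over 3 SD above normal in the single-dose calcium agonist read, cut at about 30% in these data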; further: 0% is about no effect
Target sequence (P14416 whole entry, looked up): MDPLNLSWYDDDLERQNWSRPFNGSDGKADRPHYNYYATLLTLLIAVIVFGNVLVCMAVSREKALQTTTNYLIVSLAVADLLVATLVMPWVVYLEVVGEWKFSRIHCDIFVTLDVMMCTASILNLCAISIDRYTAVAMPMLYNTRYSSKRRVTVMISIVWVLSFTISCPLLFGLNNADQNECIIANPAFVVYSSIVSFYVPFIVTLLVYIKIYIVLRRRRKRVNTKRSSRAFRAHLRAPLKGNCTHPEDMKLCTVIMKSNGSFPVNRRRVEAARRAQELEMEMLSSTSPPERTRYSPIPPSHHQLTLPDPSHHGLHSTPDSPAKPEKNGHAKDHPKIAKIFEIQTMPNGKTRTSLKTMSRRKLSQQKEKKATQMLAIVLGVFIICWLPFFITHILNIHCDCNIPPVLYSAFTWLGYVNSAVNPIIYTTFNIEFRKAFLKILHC
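Agonism scored from kinetic calcium signal (1 read/sec, 180 s) following compound pin transfer, after a 10 s baseline. Cells: HEK293 Trex line expressing inducible D2 receptor coupled to calcium, dye-loaded after overnight culture at 30 C.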
D2 PAM-1: Beta-Arrestin HTS for Positive Allosteric Modulators of the Human D2 Dopamine Receptor: Potentiators; D(2) dopamine receptor (Homo sapiens), P14416; DiscoveRx D2 beta-arrestin cells, luminescence, 90 min; 100% = 57 uM dopamine signal; potentiation, % (concentration not given with the values); actives 0.23% (n = 360,000); AID 624464, 2012; in the data active means potentiation above about 50%; inconclusive means mostly about 30% to 49%
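PathHunter beta-arrestin assay in DiscoveRx D2 cells. Compounds were added with an EC20 of dopamine (50 nM final) for 90 min at 37 deg C. Luminescence was read 1 h after detection reagent, with 57 uM dopamine as the EC100 control.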
D2 antag: HTS Assay for Allosteric Antagonists of the Human D2 Dopamine Receptor: Primary Screen for Antagonists. inhibition, % at 10 µM. AID 485344, 2010. D(2) dopamine receptor (Homo sapiens), P14416. HEK293 TREx D2 cells, calcium flux, dopamine EC80. actives 2% (n = 340,000); in the data active means inhibition above about 30%; inactive means below that, where a call was filed; further: 0% is about no effect
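Calcium mobilization kinetics were recorded at 1 s intervals in tetracycline-induced HEK293 T-REx D2 cells, first for 180 s after compound addition and then 180 s after EC80 dopamine.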
D2 PAM-2: HTS Assay for Positive Allosteric Modulators of the Human D2 Dopamine Receptor: Primary Screen for Potentiators. D(2) dopamine receptor (Homo sapiens), P14416. AID 485347, 2010. potentiation, % at 10 µM. HEK293 T-REx D2, calcium flux, EC20 dopamine potentiation. actives 0.34% (n = 340,000);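 active means potentiation over 3 SD above the plate norm, cut at about 30% in these data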; further: 0% is about no effect
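Cells plated with tetracycline inducer and held overnight at 30 C; calcium dye loaded 30–90 min at room temperature; baseline taken, compound added and read 180 s; EC20 dopamine then added and read 180 s.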
D2 ag-2: Beta-Arrestin HTS for Positive Allosteric Modulators of the Human D2 Dopamine Receptor: Agonists | D(2) dopamine receptor (Homo sapiens), P14416 | DiscoveRx PathHunter D2 beta-arrestin, luminescence, 90 min; 100% = 57 uM dopamine signal | activation, % (test concentration not listed) | actives 0.084% (n = 360,000) | AID 624465, 2012; in the data active means activation above about 40%; inconclusive means between about 15% and that limit
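Agonist mode: compounds alone added to overnight-plated D2 PathHunter cells for 90 min at 37 C, with 57 uM final dopamine (EC100) defining full response. Beta-arrestin recruitment detected by chemiluminescent reagent, read after 1 h at ambient temperature.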
An asterisk follows results filed as active; ? = inconclusive; / = not tested or not shown. Sampled rows, rich in hits. Any-hit rate of the full collection: about 2.4%.

SMILES | D2 ag-1 | D2 PAM-1 | D2 antag | D2 PAM-2 | D2 ag-2
O=C(COc1ccc(Cl)cc1Cl)NC(=O)NC1CCCC1 | -1 | -10 | 5 | -4 | 1
CCOC(=O)N1CCc2c(sc(NCc3cccc(F)c3)c2C(=O)Nc2ccc(OC)cc2OC)C1 | 0 | / | / | 17 | /
COc1ccccc1NC(=O)Cn1c(=O)n(-c2cccc(C)c2)c(=O)c2c1c1cc(C)ccc1n2C | -1 | / | / | -1 | /
CC(NC(=O)Cn1cc2c(n1)CCCCC2)c1ccccc1 (stereo unspecified) | 0 | 0 | 35* | 1 | -2
CCOc1ccccc1OCCN1CCCC1 | 1 | -65 | -3 | -1 | -2
O=C(Nc1cc(C(F)(F)F)ccc1-n1cncn1)c1ccc(F)cc1Cl | 0 | -10 | 35* | 4 | -1
CCn1c(C(=O)N2CCC(C(=O)NCCc3ccc(OC)cc3OC)CC2)cc2sccc21 | -1 | / | / | 10 | /
CN(C)CC/C=C1\c2ccccc2Sc2cc(F)c(Cl)cc21 | / | -17 | / | / | -5
Cc1ccc(NC(=O)NCCN2CCCCC2)cc1Cl | 1 | -10 | -19 | -28 | -2
Cc1ccc(S(=O)(=O)c2nc(S(C)(=O)=O)sc2N(C)Cc2ccccc2)cc1 | 0 | / | / | -3 | /
O=C(CCc1ccccc1)NNC(=O)Nc1ccccc1 | -1 | -5 | 44* | -5 | 3
CCc1cccc(C)c1NC(=O)C(NS(=O)(=O)c1ccc2c(c1)CCC(=O)N2)c1ccccc1 (stereo unspecified) | 0 | / | / | 4 | /
COc1ccc(-n2nc([N+](=O)[O-])c(=NCCc3ccc(Cl)cc3)n2O)cc1 | 0 | 87* | -1 | 15 | 14
CCC(C)NCCOc1cc(C)cc(C)c1C (stereo unspecified) | 1 | -15 | 51* | -20 | -6
O=C(c1ccc(N2C(=O)CCC2=O)cc1)N1CCOCC1 | 0 | 2 | 53* | -4 | -1
Cc1ccccc1C(=O)O/N=C/c1c(N2CCOCC2)n(C)c2ccccc12 | 1 | 180* | -6 | -6 | ?
COc1cc(CN2CCC(Cc3ccccc3)CC2)c([N+](=O)[O-])cc1OC | 1 | -21 | 15 | -2 | -4
COC(=O)C(CC(C)C)N1CCC(=O)c2ccccc2S1(=O)=O (stereo unspecified) | -1 | -7 | 52* | 8 | 0
CCCN1CCC(=O)N([C@H](CN=[N+]=[N-])Cc2ccccc2)CC1 | 0 | -13 | 38* | 6 | -3
COc1ccc(NC(=O)CN2CCCN(Cc3ccc(Cl)cc3)S2(=O)=O)cc1Cl | / | / | / | -16 | /
Cc1ccc2oc(-c3cc(NC(=O)CC(C)C)ccc3Cl)nc2c1 | -2 | / | / | 9 | /
CCOc1ccc(NC(=O)C(C)Sc2nnc3cc(C)c4ccccc4n23)cc1 (stereo unspecified) | -1 | / | / | 11 | /
COc1ccc(/C=N/NC(=O)c2ccc(O)cc2O)cc1CSc1ccccn1 | 39* | -1 | 19 | -15 | 0
CCN(CC)c1ccc(/C=C2/C(=O)c3ccc(C(=O)O)cc3C2=O)cc1 | 84* | -32 | 28 | -2 | -3
CCn1c(Cc2ccccc2)nnc1SCC(=O)Nc1ccccc1O | -1 | 2 | 40* | 3 | 5
SMILES | D2 ag-1 | D2 PAM-1 | D2 antag | D2 PAM-2 | D2 ag-2
Cc1ccc(C(=O)C(C)OC(=O)CNS(=O)(=O)c2ccc(C)cc2)cc1 (stereo unspecified) | 0 | 2 | 3 | -4 | -1
COc1ccc([N+](=O)[O-])cc1NC(=O)C(C)OC(=O)CSC(C)C(=O)Nc1cc(C)on1 (stereo unspecified) | 0 | -24 | 36* | 8 | -7
CCc1nnc(NC(=O)CSc2nc3c([nH]c4ccccc43)c(=O)n2-c2ccc(Cl)cc2)s1 | 1 | / | / | -1 | /
N#Cc1ccc(Sc2ccccn2)c([N+](=O)[O-])c1 | 0 | 3 | 38* | 11 | 4
O=C(NCC(O)COc1ccc([N+](=O)[O-])cc1)Nc1ccccc1 (stereo unspecified) | 0 | -6 | -25 | -9 | -2
CCN1C(C(=O)c2ccccc2)=C(OC(=O)COc2ccc(C)cc2)c2ccccc2S1(=O)=O | 0 | / | / | 14 | /
CC1=C(C(=O)Nc2ccc(C)cc2C)C(c2ccccc2F)n2nc(SCC(=O)c3ccc(C)cc3)nc2N1 (stereo unspecified) | 0 | / | / | -1 | /
Cc1cc(C(=O)OCC(=O)NCCc2ccc(S(N)(=O)=O)cc2)c2ccccc2n1 | 0 | -4 | 38* | 0 | -2
O=C(CSc1nc2c(c(=O)[nH]1)CCC2)Nc1ccccc1F | 0 | / | / | 6 | /
COc1cccc(Nc2ccc3cc(S(=O)(=O)N4CCC(C)CC4)ccc3n2)c1 | 0 | / | / | 2 | /
Cc1ccn(CCNC(=O)C2CCC(=O)N(CCc3ccc(Cl)cc3)C2)n1 (stereo unspecified) | 0 | 16 | 2 | 35* | -1
COc1ccc(C(CNC(=O)COc2ccc(C)cc2)N2CCCCC2)cc1 (stereo unspecified) | -1 | / | / | -26 | /
Cc1ccc(-n2nc(CO)c(C(=O)NCCc3ccccc3)n2)cc1C | -1 | / | / | 6 | /
COc1ccccc1NC(=O)Nc1nc(CC(=O)Nc2cccc(F)c2)cs1 | -1 | -13 | -20 | 19 | 7
Nc1nc(CSc2nnnn2-c2ccccc2)nc(N2CCCc3ccccc32)n1 | 8 | -11 | 0 | -6 | -3
COC(=O)c1sccc1NC(=S)N1CCC(C(N)=O)CC1 | 0 | 1 | 36* | 2 | -4
CCc1ccc(S(=O)(=O)Nc2nccs2)cc1 | 0 | -7 | 11 | 38* | 4
Cn1c(NCCc2ccccc2)cc(=O)n(C)c1=O | 1 | 0 | 0 | -3 | 0
COc1cc(NC(=O)CCc2c(C)nc3c4c(C)cc(C)nc4nn3c2C)cc(OC)c1 | -1 | / | / | 14 | /
CCOc1ccccc1NC(=O)CN1C(=O)COc2ccc(S(=O)(=O)N3CCOCC3)cc21 | 0 | -16 | 36* | -2 | -2
O=C1CC(N2CCN(c3cccc(C(F)(F)F)c3)CC2)C(=O)N1c1ccccc1F (stereo unspecified) | -1 | -15 | 33* | 1 | 0
CCCCOC(=O)c1ccc(NC(=O)CN2C(=O)NC3(CCCCCC3)C2=O)cc1 | 1 | -1 | 2 | 5 | -2
